Test results reported in the supplement of paper PMC7366291.
Counter-ions that a name gives are not always drawn. ± gives the standard deviation or the standard deviation of the averaged measurements.

Key:
Conditions in all cases: 25 µM; exposure: 24-48 hpf
[1] = system: Danio rerio Tg(wt1b:EGFP) embryo, pronephros; test: glomerular separation, fold change vs DMSO control; higher = glomeruli further apart (abnormal)
Summary of the method: (§1)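 Features are reported as fold changes against the mean of same-day DMSO-treated embryos. Before that, values more than 2 SD away from the feature mean were excluded. The embryos, dechorionated Tg(wt1b:EGFP) zebrafish, had been exposed from 24 to 48 hpf at 28.5°C to 25 μM compound in 0.5% DMSO in HEPES-buffered E3 with 0.003% PTU, and distances and angles came from 16 manually set points on maximum projections of dorsal pronephros images in Fiji.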

[2] = system: Danio rerio Tg(wt1b:EGFP) embryo, pronephros; test: glomerular width (mean of left and right), fold change vs DMSO control; higher = wider glomerulus
Summary of the method: as §1

[3] = system: Danio rerio Tg(wt1b:EGFP) embryo, pronephros; test: fraction of imaged embryos annotated as normal kidney; higher = less nephrotoxic; extreme values may be limits of the assay
Summary of the method: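 Embryos of the Tg(wt1b:EGFP) zebrafish line were dechorionated and held in 12-well plates with 25 μM compound in 0.5% DMSO and 5 mM HEPES-buffered E3 containing 0.003% PTU, from 24 to 48 hpf at 28.5°C. Larvae were then anaesthetised with tricaine, set dorsal side up in agarose-filled 96-well plates, and their pronephroi imaged by widefield fluorescence at 470 nm over 10 z-slices. Each value is the fraction of embryos per treatment placed in the normal-kidney category after manual annotation of maximum projections.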

[4] = system: Danio rerio Tg(wt1b:EGFP) embryo, pronephros; test: pronephric angle neck segment to proximal convoluted tubule (mean of left and right), fold change vs DMSO control; higher = larger pronephric angle
Summary of the method: as §1

| Compound | glomerular separation [1] | glomerular width [2] | fraction of imaged embryos annotated as normal kidney [3] | pronephric angle neck segment [4] |
| --- | --- | --- | --- | --- |
| CC1(C)S[C@@H]2[C@H](NC(=O)Cc3ccccc3)C(=O)N2[C@H]1C(=O)O [Benzylpenicillin sodium] | 0.915 ± 0.33 | 1.02 ± 0.014 | 0.833 | 1.017 ± 0.0055 |
| CC(C)C(=O)Nc1ccc([N+](=O)[O-])c(C(F)(F)F)c1 [Flutamide] | 1.54 ± 1.1 | 1.12 ± 0.03 | 0.667 | 1.05 ± 0.031 |
| CC(CN1c2ccccc2Sc2ccccc21)N(C)C (configuration not stated) [Promethazine hydrochloride] | 0.666 ± 0.15 | 0.9984 ± 0.0084 | 0.833 | 0.994 ± 0.068 |
| CN1CCN(C(c2ccccc2)c2ccc(Cl)cc2)CC1 (configuration not stated) [Chlorcyclizine hydrochloride] | 1.13 ± 0.62 | 0.995 ± 0.017 | 0.917 | 0.966 ± 0.022 |
| O=C1[C@H]2CCCC[C@H]2C(=O)N1CCCCN1CCN(c2nsc3ccccc23)CC1 [Perospirone] | 1.25 ± 0.36 | 0.9761 ± 0.0054 | 1 | 1.05 ± 0.017 |
| CCCCOc1cc(C(=O)NCCN(CC)CC)c2ccccc2n1 [Dibucaine] | 1.35 ± 0.37 | 0.996 ± 0.044 | 0.917 | 1.007 ± 0.0089 |
| CN(C)C/C=C(/c1ccc(Br)cc1)c1cccnc1 [Zimelidine dihydrochloride monohydrate] | 0.758 ± 0.25 | 0.9778 ± 0.0056 | 0.75 | 0.971 ± 0.055 |
| CC1(C)O[C@@H]2C[C@H]3[C@@H]4CCC5=CC(=O)CC[C@]5(C)[C@@]4(F)[C@@H](O)C[C@]3(C)[C@]2(C(=O)CCl)O1 [Halcinonide] | 2.01 ± 0.91 | 1.18 ± 0.014 | 0.333 | 1.14 ± 0.043 |
| CC(CNC1CCCCC1)OC(=O)c1ccccc1 (configuration not stated) [Hexylcaine hydrochloride] | 0.859 ± 0.46 | 0.937 ± 0.014 | 0.857 | 1.09 ± 0.14 |
| C=C1c2cccc(O)c2C(=O)C2=C(O)[C@]3(O)C(=O)C(C(N)=O)=C(O)[C@@H](N(C)C)[C@@H]3[C@@H](O)[C@H]12 [Methacycline hydrochloride] | 0.724 ± 0.4 | 1.11 ± 0.0095 | 0.818 | 0.984 ± 0.018 |
| CC[C@H](C)C(=O)O[C@H]1C[C@@H](C)C=C2C=C[C@H](C)[C@H](CC[C@@H]3C[C@@H](O)CC(=O)O3)[C@H]21 [Lovastatin] | 5.64 ± 2.1 | 0.622 ± 0.012 | 0 | 1.54 ± 0.057 |
| CCC1NC(=O)c2cc(S(N)(=O)=O)c(Cl)cc2N1 (configuration not stated) [Quinethazone] | 0.951 ± 0.37 | 1.05 ± 0.063 | 0.909 | 1.04 ± 0.027 |
| COc1ccccc1OCC(O)COC(N)=O (configuration not stated) [Methocarbamol] | 1.02 ± 0.45 | 1.05 ± 0.03 | 0.833 | 1 ± 0.013 |
| O=C(CCCN1CCN(c2ccccn2)CC1)c1ccc(F)cc1 [Azaperone] | 1.11 ± 0.43 | 0.925 ± 0.039 | 0.833 | 1 ± 0.019 |
| CC(C)/N=c1\cc2n(-c3ccc(Cl)cc3)c3ccccc3nc-2cc1Nc1ccc(Cl)cc1 [Clofazimine] | 1.02 ± 0.29 | 1.06 ± 0.056 | 0.75 | 0.961 ± 0.0097 |
| CC(C)Cc1ccc([C@H](C)C(=O)O)cc1 [S-(+)-ibuprofen] | 4.34 ± 2.3 | 0.59 ± 0.021 | 0 | 1.61 ± 0.035 |
| CO[C@H]1/C=C/O[C@@]2(C)Oc3c(C)c(O)c4c(O)c(c(/C=N/N5CCN(C6CCCC6)CC5)c(O)c4c3C2=O)NC(=O)/C(C)=C\C=C\[C@H](C)[C@H](O)[C@@H](C)[C@@H](O)[C@@H](C)[C@H](OC(C)=O)[C@@H]1C [Rifapentine] | 0.895 ± 0.2 | 0.985 ± 0.066 | 0.909 | 1.1 ± 0.094 |
| CN(C)CCCO[C@@H]1[C@H]2OC(C)(C)O[C@H]2O[C@@H]1[C@H](O)CO [Amiprilose hydrochloride] | 1.12 ± 0.66 | 1.08 ± 0.071 | 0.667 | 1 ± 0.02 |
